M1 PAM – potentiates human M1 receptor response to acetylcholine; CHO-K1 hM1, Fluo-8 calcium fluorescence, ACh EC20; 0% = ACh EC20, 100% = maximal ACh; activation, % at 3 µM; 360,000 tested, 0.088% active; in the data active = activation above about 19%, passing the limit was not always enough
Target sequence (P11229 whole entry, looked up): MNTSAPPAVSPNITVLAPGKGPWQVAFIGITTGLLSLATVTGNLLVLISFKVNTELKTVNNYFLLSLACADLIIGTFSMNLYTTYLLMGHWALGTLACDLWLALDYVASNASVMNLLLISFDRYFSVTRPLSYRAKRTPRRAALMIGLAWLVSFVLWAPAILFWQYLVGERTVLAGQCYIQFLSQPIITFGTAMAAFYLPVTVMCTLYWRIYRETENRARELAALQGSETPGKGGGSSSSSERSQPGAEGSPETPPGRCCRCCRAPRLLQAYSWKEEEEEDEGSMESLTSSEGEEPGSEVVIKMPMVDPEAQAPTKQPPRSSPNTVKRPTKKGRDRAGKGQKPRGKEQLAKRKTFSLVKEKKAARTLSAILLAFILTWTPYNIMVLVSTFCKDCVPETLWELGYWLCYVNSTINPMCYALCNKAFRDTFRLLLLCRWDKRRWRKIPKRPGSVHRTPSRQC
M1 ag parental – nonselective activator or artifact in parental CHO-K1 cells. Fluo-8 calcium fluorescence; scaled to maximal ATP response, vehicle zero. 360,000 tested, 0.48% active. activation, % at 3 µM; in the data active = activation above about 15%;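 also: untransfected CHO-K1 host cells lacking M1 receptor as counterscreen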
M1 PAM parental – nonselective activator or artifact in parental CHO-K1 calcium assay; ATP EC20, Fluo-8 calcium fluorescence; 0% at ATP EC20, 100% at ATP max; activation, % at 3 µM; 360,000 tested, 0.02% active;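 active = activation above the run cutoff, the mean activation of all test compounds plus 3 SD, cut at about 40% in these data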;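 also: peak over basal fluorescence ratio in a 140 s read after ATP addition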
CHRM1 antagonist – antagonists of human M1 muscarinic receptor; inhibition, % at 3 µM; CHO-K1 hM1, Fluo-8 calcium fluorescence, ACh EC80 antagonist; P11229; 360,000 tested, 1.3% active;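 active = percent inhibition above its own plate's cutoff, namely the mean of that plate's compound wells plus 3 SD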;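 also: peak over basal fluorescence ratio during 140 s after agonist addition; 0% = ACh EC80 plus DMSO and 100% = DMSO alone without agonist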
CHO-K1 Ca antag – M1 antagonist counterscreen hit in parental CHO-K1 cells. ATP-induced calcium, Fluo-8 fluorescence. inhibition, % at 3 µM. 360,000 tested, 0.6% active. AID 602250;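 active = inhibition above a per-plate cutoff, the plate's mean sample inhibition plus 3 SD, cut at about 24% in these data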;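 also: 0% = DMSO plus EC80 ATP and 100% = DMSO alone without ATP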
M1 ag – activates human CHRM1 receptor. CHO-K1 hM1, Fluo-8 calcium fluorescence, agonist mode; 0% DMSO, 100% acetylcholine EC100. 360,000 tested, 0.33% active. activation, % at 3 µM. P11229;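 active = activation above the run's mean compound activation plus 3 SD, cut at about 16% in these data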;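 also: peak over basal fluorescence ratio within a 140 s kinetic read after compound addition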
The depositor's hits bear a star. This is a sample that favours compounds with a hit; in the whole collection about 2.3% have one here.

SMILES | M1 PAM | M1 ag parental | M1 PAM parental | CHRM1 antagonist | CHO-K1 Ca antag | M1 ag
CN(C)CC/C=C1\c2cc(F)ccc2CSc2ccccc21 | -26 | 9 | 24 | 99* | -4 | -11
COc1ccccc1NC(=S)N(Cc1ccccn1)Cc1ccccc1Cl | 7 | 7 | 5 | -15 | 36* | -5
Cc1cc2cc(CNC(=O)c3ccc(S(=O)(=O)N4CCOCC4)cc3)ccc2n1C | -31 | 2 | 20 | 76* | -7 | -10
CCOC(=O)c1cccc(NC(=O)C2CCN(S(=O)(=O)c3cccs3)CC2)c1 | -2 | 5 | 1 | -2 | 2 | -2
Cc1cc(C)n(-c2ccc(NC(=O)C3CCCCN3Cc3cccc4c3OCO4)cc2)n1 (centres undefined) | 3 | 2 | -20 | 5 | 6 | -6
COc1ccc(CN(C)S(=O)(=O)c2ccc3c(c2)OCCO3)cc1 | -2 | 2 | 13 | -8 | -6 | -4
COc1ccccc1NC(=O)CN1CCN(C2c3ccccc3-c3ccccc32)CC1 | 0 | 4 | 48* | 4 | -28 | 6
Cc1cccc[n+]1CC(=O)Nc1ccc([N+](=O)[O-])cc1Cl | -12 | 0 | -5 | 36* | 10 | -5
Cc1cc(C)nc(/N=C(\N)Nc2cccc(OCc3ccccc3)c2)n1 | -28 | 46* | -30 | 59* | 22 | 26*
COc1cc(C)c(CN2CCN(C(C)C(=O)NC(C)c3ccccc3)CC2)cc1OC (centres undefined) | 3 | 0 | -7 | -5 | -13 | 2
COc1ccc(NS(=O)(=O)c2cccc(NC(=O)c3ccc(Cl)nc3)c2)cc1 | -12 | 12 | -8 | 24 | 43* | 3
CSc1nnc2c3ccccc3n(CCc3ccccc3)c2n1 | 4 | 0 | -7 | 3 | 19 | 0
NC(=S)NNC(=O)COc1ccccc1O | 3 | 0 | -4 | -4 | 5 | -2
Cc1ccc(S(=O)(=O)Nc2cc(-c3ccccc3)nn2C)cc1Cl | 6 | 1 | 3 | -6 | -8 | -6
S=C(NCc1ccccc1)NCc1cccc(Cl)c1 | -3 | 3 | 10 | -7 | 60* | -2
CC(=O)Nc1ccc(OCC(=O)Nc2ccc(Cl)c(S(=O)(=O)N3CCOCC3)c2)cc1 | -26 | 11 | -8 | 37* | 12 | 4
COc1ccc(N2C(=O)CC(N(CCc3ccccc3)C(=O)/C=C/C(=O)O)C2=O)cc1 (centres undefined) | 3 | 0 | 2 | 3 | -15 | -8
CC1(c2ccc(OC(F)F)cc2)NC(=O)N(CC(=O)Nc2ccccc2)C1=O (centres undefined) | -11 | 46* | 12 | 26* | 17 | 46*
O=c1c(O)c(-c2cccs2)oc2ccccc12 | -7 | 10 | -7 | 21 | 19 | 16*
CCOC(=O)C1CCCN(C(=S)NC2CCCC2)C1 (centres undefined) | -19 | 1 | 19 | 3 | -6 | 51*
O=C1Nc2ccccc2/C1=N\N=C\C1=C(N2CCOCC2)C(=C\c2ccccc2)/CC1 | 7 | 1 | 8 | 30* | -10 | 10
CCCCCCCn1ccc(=N)cc1 | -20 | 0 | 5 | 41 | -6 | -5
Cc1nn(-c2ccccc2)c2ncc(C(=O)c3cc(Cl)ccc3O)cc12 | 7 | 0 | 6 | -1 | -7 | -4
Cc1cc(NC(=O)C(Cl)Cl)cc2c1OCO2 | 4 | 0 | -8 | -7 | 7 | -3
CC(C)(C)N(Cc1cc2ccccc2[nH]c1=O)C(=O)c1cccc([N+](=O)[O-])c1 | -21 | 0 | -18 | 57* | 8 | -5
SMILES | M1 PAM | M1 ag parental | M1 PAM parental | CHRM1 antagonist | CHO-K1 Ca antag | M1 ag
O=C(Nc1nnc(SCC(=O)N2CCCCC2)s1)c1c(F)cccc1F | 28* | 0 | -5 | -27 | -23 | 4
COC(=O)c1ccc(OS(=O)(=O)c2ccc(NC(C)=O)cc2)cc1 | -11 | 5 | -14 | 14 | 24* | 0
CCN(CC(=O)Nc1ccccc1C(F)(F)F)CC(=O)c1[nH]c(C)c(C(C)=O)c1C | 2 | 4 | -13 | 3 | 29* | 2
O=C(CSc1ccc2ccccc2c1)Nc1ccncc1 | -12 | 13 | -1 | 31* | 15 | -3
NC(c1ccccc1)c1csc(Nc2cc(Oc3ccccc3)ncn2)n1 (centres undefined) | -30 | 1 | -9 | 60* | 8 | -6
CN1CCN(c2ncccc2S(=O)(=O)N2CCCCC2)CC1 | -22 | 0 | -10 | 99* | 19 | -5
Cc1cccc(NC(=O)c2cc3ccccc3oc2=O)c1 | 5 | 0 | -20 | -12 | 8 | 0
CCOC(=O)c1c(NC(C)=O)sc2c1CCC(C=O)=C2Sc1ccccc1 | 1 | 0 | 14 | -4 | -8 | -5
COC(=O)Cn1ncc(N(C)Cc2ccccc2)c(Cl)c1=O | 7 | 1 | -2 | -11 | -10 | -3
CCOc1cccc(C(=O)N2CCCCC2c2cccnc2)c1 (centres undefined) | 6 | 0 | 7 | -7 | 0 | -3
CCCNC(=O)c1cc(C2CCCCN2S(=O)(=O)Cc2cccc(C(F)(F)F)c2)on1 (centres undefined) | 1 | 0 | 13 | -14 | -11 | -8
O=C(NCc1nc2ccccc2[nH]1)c1ccc(Cl)c(S(=O)(=O)N2CCCC2)c1 | 1 | 1 | -6 | 0 | -3 | -4
CCN(CC)c1ccc(/C=C(\C#N)C(N)=O)cc1 | 12 | 1 | 18 | -12 | -12 | 1
CCOC(=O)/C(=C\C=C1/Sc2ccccc2N1CC)C(C)=O | -13 | 38* | -2 | 25 | 18 | 47*
O=C(NCc1ccccc1)c1onc(CSc2ccccc2)c1C(=O)NCC1CC1 | -6 | 2 | 5 | 6 | -10 | -6
CCOc1ccc(NC(=O)CSc2ncn[nH]2)cc1 | 4 | 1 | 19 | -6 | -6 | -4
O=C1NC(Cc2ccc(O)cc2)c2nc3ccccc3c(=O)n2-c2ncccc21 (centres undefined) | 7 | 1 | -7 | 3 | 13 | 5
